# Data reported in PubChem BioAssay (EPA / NIEHS).
# Inconclusive results are not listed. More than one record can exist for a structure, and the calls need not agree. Activity calls are given as the source filed them. The calls were made as follows, unless noted: active = hit-call score of the fitted dose curve at least 0.9, where 1 is the maximum; inconclusive = response in the unintended direction; inactive = score below 0.9.
# Key:
# [1] = TOX21_p53_BLA_p2_viability: Viability Assessment in the Tox21 HCT-116 p53 Agonism Beta-lactamase Assay, Phase 2 (AID 2283591);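 also: compound exposure lasted 16 h at 37 °C; actives lower the ATP signal meaning cytotoxicity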
# Outline: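 HCT116 p53-bla cells, 4000/well, dosed after 5 h plating (217-fold dilution of DMSO stocks) and incubated 16 h at 37C. Viability taken as cellular ATP by CellTiter-Glo luminescence after 30 min RT; signal loss marks cytotoxicity.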
# [2] = TOX21_p53_BLA_p3_viability: Viability Assessment in the Tox21 HCT-116 p53 Agonism Beta-lactamase Assay, Phase 3 (AID 2283593);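 also: cells exposed to compound for 16 h before reading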
# Outline: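 HCT116 cells, 4000/well, dosed 5 h after plating by pin transfer (217-fold dilution from DMSO stock) and incubated 16 h at 37C, 5% CO2. Viability read as ATP luminescence with CellTiter-Glo after 30 min at room temperature.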
# [3] = TOX21_p53_BLA_p4_viability: Viability Assessment in the Tox21 HCT-116 p53 Agonism Beta-lactamase Assay, Phase 4 (AID 2283597);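 also: hits lower the luminescence signal meaning cytotoxicity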
# Outline: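 Cytotoxicity was inferred from loss of CellTiter-Glo luminescence. HCT116 cells had been dosed with compounds after 5 h plating, incubated 16 h at 37C and 5% CO2, and exposed to the CCF4-AM substrate for 2 h.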
# [4] = TOX21_p53_BLA_p5_viability: Viability Assessment in the Tox21 HCT-116 p53 Agonism Beta-lactamase Assay, Phase 5 (AID 2283600)
# Outline: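 Luciferase-coupled ATP quantitation of cells treated for 16 h (37C, 5% CO2) with test chemicals delivered in DMSO via a 217-fold dilution; 4000 cells/well; reagent incubated 30 min at room temperature before luminescence reading.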
# [5] = CCTE_Harrill_HTTr_Viability_MCF7: CCTE's 6-hour Cell Viability Assessment for the High-Throughput Transcriptomics (HTTr) Platform, in MCF-7 cells cultured in DMEM + 10% fetal bovine serum, Harrill Lab (AID 2284010; active = hit-call score of the fitted dose curve at least 0.9, where 1 is the maximum; inactive = score below 0.9)
# Outline: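 PI exclusion, high-content imaging; 8-pt dilution series, 6 h exposure; bidirectional fit vs DMSO (neg. ctrl/baseline); gain of signal = loss of membrane integrity.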
# [6] = CCTE_Harrill_HTTr_Apoptosis_MCF7: CCTE's 6-hour Apoptosis Assessment for the High-Throughput Transcriptomics (HTTr) Platform, in MCF-7 cells cultured in DMEM + 10% fetal bovine serum, Harrill Lab (AID 2284011; active = hit-call score of the fitted dose curve at least 0.9, where 1 is the maximum; inactive = score below 0.9)
# Outline: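 MCF-7 cells in DMEM + 10% fetal bovine serum were exposed to chemicals for 6 hours over an eight-point dilution series. Caspase-3/7 activation was imaged by high content imaging with CellEvent Caspase 3/7 Green; bidirectional fitting used DMSO as baseline.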
# [7] = CCTE_Harrill_HTTr_CellCount_MCF7: CCTE's Cell Proliferation Assessment for the High-Throughput Transcriptomics (HTTr) Platform, Harrill Lab (AID 2284012);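 also: count of Hoechst-stained nuclei per well by high-content imaging in MCF-7 cells; cells exposed to compound for six hours; intended direction is loss of nuclei count meaning fewer cells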
# Outline: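 Readout: Hoechst nuclear count by high-content imaging. MCF-7, 8-point dilution series, 6 h exposure. Bidirectional fit vs DMSO baseline.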
# [8] = TAMU_PeakParms_SingleDonor1434_Chronotropy: Texas A&M University (TAMU) 1.5-hr Human Induced Pluripotent Stem Cell (iPSC)-derived Cardiomyocytes Calcium (Ca+2) Flux Assay for Cardiotoxicity: Chronotropy (changes in peak frequency) (AID 2284217; active = hit-call score of the fitted dose curve at least 0.9, where 1 is the maximum; inactive = score below 0.9); settings: actives raise or lower the signal
# Outline: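 Using fluorescent Ca2+ flux, average beats per second are measured in human iPSC-derived cardiomyocytes treated 90 min (0.5% DMSO vehicle, 0.2–100 uM). Non-beating data points are removed; activity is modeled in both directions relative to DMSO controls.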
# [9] = TAMU_HCS_1.5hr_SingleDonor1434_Cytotoxicity: Cytotoxicity Assessment using High-content Screening (HCS) Fluorescent Imaging for the Texas A&M University (TAMU) 1.5-hr Human Induced Pluripotent Stem Cell (iPSC)-derived Cardiotoxicity Assay (AID 2284234)
# Outline: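 Nuclear counts from Hoechst 33342 imaging define cytotoxicity here, with EC10 (10% cell-count loss relative to DMSO) as point of departure. iPSC cardiomyocytes received 0.2-100 uM test chemical in 0.5% DMSO for 1.5 h at 37 C.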
# [10] = TAMU_PeakParms_SingleDonor1434_QT: Texas A&M University (TAMU) 1.5-hr Human Induced Pluripotent Stem Cell (iPSC)-derived Cardiomyocytes Calcium (Ca+2) Flux Assay for Cardiotoxicity: QT (decay-rise ratio) (AID 2284235)
# Outline: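 Decay/rise ratio of calcium-flux fluorescence scored after 90 min exposure (37C) of donor 1434 iPSC cardiomyocytes to 0.2–100 uM (0.5% DMSO). Beat-cessation and severe-notch points removed; POD is EC05, a 5% rise over DMSO.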
# [11] = TAMU_PeakParms_SingleDonor1434_Asystole: Texas A&M University (TAMU) 1.5-hr Human Induced Pluripotent Stem Cell (iPSC)-derived Cardiomyocytes Calcium (Ca+2) Flux Assay for Cardiotoxicity: Asystole (quiescence of beating) (AID 2284328)
# Outline: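 Donor 1434 iPSC-cardiomyocytes exposed 90 min at 37C, 5% CO2, to 0.2, 1, 10 and 100 uM in 0.5% DMSO. Ca2+ dye fluorescence gave average peak frequency; POD is EC95, a 95% beat-rate drop versus controls.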
# [12] = biological target: Cellular tumor antigen p53 (Homo sapiens) (UniProt P04637); test: TOX21_p53_BLA_p5_ratio: Tox21 HCT-116 p53 Agonism Beta-lactamase Assay, Ratio, Phase 5 (AID 2283599)
# Cellular tumor antigen p53 (Homo sapiens), sequence (P04637 whole entry, looked up): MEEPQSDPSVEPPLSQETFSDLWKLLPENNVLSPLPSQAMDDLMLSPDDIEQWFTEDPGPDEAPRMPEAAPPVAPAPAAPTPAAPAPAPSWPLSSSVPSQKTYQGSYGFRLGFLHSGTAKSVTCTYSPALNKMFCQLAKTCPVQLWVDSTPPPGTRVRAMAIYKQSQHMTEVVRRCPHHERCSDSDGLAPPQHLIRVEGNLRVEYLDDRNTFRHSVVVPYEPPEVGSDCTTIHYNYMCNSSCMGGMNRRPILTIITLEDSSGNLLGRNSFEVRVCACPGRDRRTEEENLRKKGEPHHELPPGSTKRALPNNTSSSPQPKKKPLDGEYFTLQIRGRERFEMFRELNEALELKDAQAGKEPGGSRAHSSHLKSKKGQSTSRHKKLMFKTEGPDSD
# Outline: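 HCT-116 p53-bla cells (4000/well) plated 5 h, dosed with compound (217-fold DMSO dilution) for 16 h at 37 C; CCF4-AM substrate 2 h at room temperature. Activity is the 460/530 nm emission ratio (405 nm excitation), fitted in gain-of-signal direction versus DMSO.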
# [13] = biological target: Cellular tumor antigen p53 (Homo sapiens) (UniProt P04637); test: TOX21_p53_BLA_p4_ratio: Tox21 HCT-116 p53 Agonism Beta-lactamase Assay, Ratio, Phase 4 (AID 2283601)
# Outline: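 HCT-116 p53 beta-lactamase reporter cells (4000/well) preincubated 5 h, then compound (217-fold dilution of DMSO stock) for 16 h at 37C. CCF4-AM substrate added 2 h at room temperature; 460/530 nm emission ratio fitted upward versus DMSO.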
# [14] = biological target: Cellular tumor antigen p53 (Homo sapiens) (UniProt P04637); test: TOX21_p53_BLA_p3_ratio: Tox21 HCT-116 p53 Agonism Beta-lactamase Assay, Ratio, Phase 3 (AID 2283596)
# Outline: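 Cells were seeded at 4000/well, rested 5 h at 37C, then dosed with DMSO compound solutions (217-fold dilution) for 16 h. CCF4-AM substrate was loaded for 2 h at room temperature, and the 460/530 nm emission ratio was fitted for gain of signal versus DMSO.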
compound,measurement,setting,value
COc1ccc(CCN(C)CCCC(C#N)(c2ccc(OC)c(OC)c2)C(C)C)cc1OC (configuration not stated),outcome,[1],inactive
same,outcome,[2],inactive
same,AC50,[3],39.2 µM (active)
same,outcome,[3],inactive
same,outcome,[4],inactive
same,outcome,[5],inactive
same,outcome,[6],inactive
same,outcome,[7],inactive
same,outcome,[8],inactive
same,outcome,[9],inactive
same,outcome,[10],inactive
same,outcome,[11],inactive
O=c1[nH]ncc2ccccc12,outcome,[1],inactive
same,outcome,[2],inactive
same,outcome,[3],inactive
same,outcome,[12],inactive
same,outcome,[13],inactive
COCC(=O)Nc1c(I)c(C(=O)NCC(O)CO)c(I)c(C(=O)N(C)CC(O)CO)c1I (configuration not stated),outcome,[1],inactive
same,outcome,[2],inactive
same,outcome,[14],inactive
same,outcome,[4],inactive
same,outcome,[13],inactive
CC(O)[C@@H]1NC(=O)[C@H](CCCCN)NC(=O)[C@@H](Cc2c[nH]c3ccccc23)NC(=O)[C@H](Cc2ccccc2)NC(=O)[C@@H](NC(=O)[C@H](N)Cc2ccccc2)CSSC[C@@H](C(=O)N[C@H](CO)[C@@H](C)O)NC1=O (some centres not stated),outcome,[1],inactive
same,outcome,[2],inactive
same,outcome,[3],inactive
same,outcome,[12],inactive
same,outcome,[4],inactive
CCC(=O)OCC(=O)[C@@]1(OC(=O)CC)[C@@H](C)C[C@H]2[C@@H]3CCC4=CC(=O)C=C[C@]4(C)[C@@]3(F)[C@@H](O)C[C@@]21C,outcome,[1],inactive
same,outcome,[2],inactive
same,outcome,[3],inactive
same,outcome,[12],inactive
same,outcome,[13],inactive
CC(N)C(=O)OC(C)(C)Cc1ccc(Cl)cc1 (configuration not stated),outcome,[1],inactive
same,outcome,[2],inactive
same,outcome,[14],inactive
same,outcome,[4],inactive
same,outcome,[13],inactive
CCN1CCOCC1,outcome,[1],inactive
same,outcome,[2],inactive
same,outcome,[3],inactive
same,outcome,[12],inactive
same,outcome,[4],inactive
Oc1cccc2cc3cccc(O)c3c(O)c12,outcome,[1],inactive
same,outcome,[2],inactive
same,outcome,[3],inactive
same,outcome,[12],inactive
same,outcome,[13],inactive
O=[N+]([O-])c1ccc(F)cc1F,outcome,[1],inactive
same,outcome,[2],inactive
same,outcome,[3],inactive
same,outcome,[12],inactive
same,outcome,[4],inactive
O=C(O)/C=C/C(O)c1ccc(Cl)cc1 (configuration not stated),outcome,[1],inactive
same,outcome,[2],inactive
same,outcome,[3],inactive
same,outcome,[12],inactive
same,outcome,[4],inactive
same,outcome,[13],inactive
Cc1ccc(C(=O)O)cc1,outcome,[1],inactive
same,outcome,[2],inactive
same,outcome,[3],inactive
same,outcome,[12],inactive
same,outcome,[4],inactive
COC(=O)[C@H]1[C@H]2C[C@@H]3c4[nH]c5cc(OC)ccc5c4CCN3C[C@H]2C[C@H](OC)[C@@H]1OC,outcome,[1],inactive
same,outcome,[2],inactive
same,outcome,[3],inactive
same,outcome,[12],inactive
CC(C)CCOC(=O)c1ccc(N(C)C)cc1,outcome,[1],inactive
same,outcome,[2],inactive
same,outcome,[3],inactive
same,outcome,[12],inactive
same,outcome,[4],inactive
same,outcome,[13],inactive
COc1ccc([C@@H]2Sc3ccccc3N(CCN(C)C)C(=O)[C@@H]2OC(C)=O)cc1,outcome,[1],inactive
same,AC50,[2],38.8 µM (active)
same,AC50,[14],43.6 µM (active)
same,outcome,[4],inactive
same,outcome,[13],inactive
same,outcome,[5],inactive
same,outcome,[6],inactive
CC(=O)CCCCn1c(=O)c2c(ncn2C)n(C)c1=O,outcome,[1],inactive
same,outcome,[2],inactive
same,outcome,[3],inactive
same,outcome,[12],inactive
same,outcome,[4],inactive
same,outcome,[13],inactive
same,outcome,[5],inactive
same,outcome,[6],inactive
same,outcome,[7],inactive
CCCCCCCCCCCCCCCCCCOCCO,outcome,[1],inactive
same,outcome,[2],inactive
same,outcome,[3],inactive
same,outcome,[12],inactive
same,outcome,[4],inactive
CC(=O)SC[C@@H](Cc1ccccc1)C(=O)NCC(=O)OCc1ccccc1,outcome,[1],inactive
same,outcome,[2],inactive
same,outcome,[3],inactive
same,outcome,[12],inactive
same,outcome,[4],inactive
same,outcome,[13],inactive
Oc1cc2c(cc1O)[C@H]1c3ccc(O)c(O)c3OC[C@@]1(O)C2,outcome,[1],inactive
same,outcome,[2],inactive
same,outcome,[3],inactive
same,outcome,[12],inactive
OCCN(CCO)CCN(CCO)CCO,outcome,[1],inactive
same,outcome,[2],inactive
same,outcome,[3],inactive
same,outcome,[12],inactive
same,outcome,[4],inactive
c1ccc(CC2=NCCN2)cc1,outcome,[1],inactive
same,outcome,[2],inactive
same,outcome,[3],inactive
same,outcome,[12],inactive
CCC[C@H](N[C@@H](C)C(=O)N1[C@H](C(=O)O)C[C@@H]2CCCC[C@@H]21)C(=O)OCC,outcome,[1],inactive
same,outcome,[2],inactive
same,outcome,[14],inactive
same,outcome,[4],inactive
same,outcome,[13],inactive
same,outcome,[5],inactive
same,outcome,[6],inactive
same,outcome,[7],inactive
CN(C)CCOC1=Cc2ccccc2Sc2ccc(Cl)cc21,outcome,[1],inactive
same,outcome,[2],inactive
same,AC50,[3],35.4 µM (active)
Cc1ccc(Cl)cc1N,outcome,[1],inactive
same,outcome,[2],inactive
same,outcome,[3],inactive
same,outcome,[12],inactive
same,outcome,[13],inactive
CC(C)=CCCC(C)=CC=NO,outcome,[1],inactive
same,outcome,[2],inactive
same,outcome,[3],inactive
NC(=O)CCCCC1CCSS1 (configuration not stated),outcome,[1],inactive
same,outcome,[2],inactive
same,outcome,[3],inactive
same,outcome,[12],inactive
CC(C)C(O)(c1ccc(OC(F)(F)F)cc1)c1cncnc1 (configuration not stated),outcome,[1],inactive
same,outcome,[2],inactive
same,outcome,[3],inactive
same,outcome,[12],inactive
same,outcome,[4],inactive
same,outcome,[13],inactive
N#Cc1ccc(C(=O)O)cc1,outcome,[1],inactive
same,outcome,[2],inactive
same,outcome,[3],inactive
same,outcome,[12],inactive
same,outcome,[4],inactive
same,outcome,[13],inactive
CCCCCCc1ccc(-c2ccc(C#N)cc2)cc1,outcome,[1],inactive
same,outcome,[2],inactive
same,outcome,[3],inactive
N#C[C@@H]1C[C@@H]2C[C@@H]2N1C(=O)[C@@H](N)C12CC3CC(CC(O)(C3)C1)C2,outcome,[1],inactive
same,outcome,[2],inactive
same,outcome,[3],inactive
same,outcome,[12],inactive
same,outcome,[4],inactive
same,outcome,[13],inactive
COc1ccc2[nH]c(S(=O)Cc3ncc(C)c(OC)c3C)nc2n1 (configuration not stated),outcome,[1],inactive
same,outcome,[2],inactive
same,outcome,[14],inactive
same,outcome,[13],inactive
COC(=O)c1ccccc1C(=O)c1ccc(OCCN2CCCCC2)cc1,outcome,[1],inactive
same,outcome,[2],inactive
same,outcome,[3],inactive
same,outcome,[12],inactive
same,outcome,[4],inactive
same,outcome,[13],inactive
